Only some compounds are listed: those with a hit (about 2.2% of all), similar ones and a draw of the others.
aSyn 5UTR inh: 5' untranslated region of α-synuclein, MLPCN primary screen | alpha-synuclein 5'UTR reporter, inhibitor activity | inhibition, % (tested at 7.5 µM) | hit rate 0.82% among 300,000 | AID 1813; in the data active means inhibition above about 60%;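 further: H4 neuroglioblastoma cells stably carrying SNCA 5'UTR luciferase fusion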
IEC-6 tox: IEC-6 cytotoxicity, counter-screen for KLF5 inhibitors | luminescence viability | inhibition, % at 5 µM | hit rate 0.78% among 290,000 | AID 1825; in the data active means inhibition above about 22%
Ba/F3 V617F tox: lowers viability of Ba/F3 cells expressing EpoR and JAK2V617F; inhibition, % at 5.6 µM; hit rate 1.1% among 220,000; ATP luminescence; AID 1446;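 active means inhibition above the campaign mean plus 3 SD over all tested compounds, cut at about 24% in these data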;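 further: cytokine-independent growth of Ba/F3 cells driven by EpoR plus mutant JAK2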
APP 5UTR inh: APP translation inhibition. inhibition, % at 2 µM. hit rate 0.82% among 190,000. SH-SY5Y APP 5'UTR-luciferase reporter, luminescence;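 active means inhibition above a set limit, derived from the sample mean plus 3 SD, cut at about 45% in these data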
KLF5 inh: inhibitors of KLF5 expression; hit rate 0.23% among 290,000; DLD-1 KLF5 promoter-luciferase reporter, luminescence; inhibition, % at 5 µM;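 active means inhibition above a per-plate limit of that plate's mean compound inhibition plus 3 SD, cut at about 60% in these data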;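 further: higher means less KLF5 promoter-driven luciferase light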
BaF3 parental: reduces parental Ba/F3 cell viability, JAK2V617F counter-screen | AID 1486 | inhibition, % at 5.6 µM | hit rate 1.1% among 220,000 | CellTiter-Glo ATP luminescence;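 active means inhibition above a per-campaign cutoff, the mean inhibition of all tested compounds plus 3 SD, cut at about 27% in these data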
Numbers stand for hits; n = inactive; x = not tested or not shown.

SMILES | aSyn 5UTR inh | IEC-6 tox | Ba/F3 V617F tox | APP 5UTR inh | KLF5 inh | BaF3 parental
COc1ccc(Cl)cc1NC(=O)CCc1nc(-c2ccccc2F)no1 | n | n | n | n | n | n
Cc1nc2ccccn2c1-c1csc(NCc2ccco2)n1 | n | n | n | n | n | n
N=c1c2c(n(Cc3ccc([N+](=O)[O-])cc3)c3c1CCC3)CCCC2 | n | n | n | n | n | n
O=C(NCCc1ccco1)C(=O)NCC1OCCCN1S(=O)(=O)c1ccc(F)cc1 (stereo unspecified) | n | n | x | x | n | x
CCOc1cc(S(=O)(=O)n2ccnc2)ccc1Br | n | n | n | n | n | n
Cc1ccc(S(=O)(=O)NCc2ccncc2)cc1 | n | n | 36.8 | n | n | 47.3
Cc1ccc(NC(=O)c2ccc(NS(=O)(=O)c3c(C)noc3C)cc2)cc1C | n | n | n | n | n | n
NC(=S)N=Nc1c(O)n(Cc2ccc(F)cc2)c2ccccc12 | n | n | n | n | n | n
NS(=O)(=O)c1ccc(CCNC(=O)NC2(C(F)(F)F)Oc3ccccc3O2)cc1 | n | n | 57.3 | n | n | 39.5
CCN(C(=O)c1cc2c(=O)[nH]c3ccc(C)cc3c2s1)c1ccc(OC)cc1 | n | n | n | x | n | n
COc1cccc(C(=O)Nc2nc3ccccc3s2)c1 | n | n | x | x | n | x
Cc1cc2nc3ccc(=[N+](C)C)cc-3sc2cc1N | 91 | n | 68 | x | n | 85
O=C(NCC1CCCO1)c1ccc(NC(=O)c2cccc(Cl)c2)cc1 (stereo unspecified) | n | x | x | x | x | x
CCOc1ccccc1NC(=O)CN(c1ccc(OC)cc1)S(=O)(=O)c1c(C)noc1C | n | n | 78.5 | 88.8 | n | 74.6
Cc1onc(-c2ccccc2Cl)c1C(=O)N1CCN(c2cccc(Cl)c2)CC1 | 67 | x | x | n | x | x
CCOC(=O)N1CCN(C(=O)/C(=C/c2cccs2)NC(=O)c2cccs2)CC1 | n | n | n | n | n | n
CCOC(=O)C1C(c2ccc(C(=O)O)cc2)NC(=O)NC1(O)C(F)(F)F (stereo unspecified) | n | n | x | x | n | x
CN1CCN(C2Cc3ccc(F)cc3Sc3cc(F)c(Cl)cc32)CC1 (stereo unspecified) | 102 | x | x | x | x | x
CN1/C(=C\C=C2/SC(=S)NC2=O)C(C)(C)c2ccccc21 | n | n | 65 | n | n | 81
COc1ccc(/C=C/c2cc(-c3ccc(C)cc3)o[n+]2C)cc1 | 89 | n | 101 | n | n | 93
CC(=O)n1cc(N(C(=O)CCl)c2ccc(C)cc2)c2ccccc21 | 89 | 23 | 99 | x | n | 28
CC12CC3(C)CC(C)(C1)CC(C(=O)NCCc1ccc(S(N)(=O)=O)cc1)(C2)C3 | n | n | x | x | n | x
Oc1ccc(C(=S)N2CCN(c3cccc(Cl)c3)CC2)cc1 | n | n | n | n | n | n
CC1CC(C)CN(C(=O)C2CCN(S(=O)(=O)c3cccc4cccnc34)CC2)C1 (stereo unspecified) | n | n | x | x | n | x
Cc1cc(-n2c(C)cc(C(=O)CSc3nnc4sc5ccccc5n34)c2C)no1 | n | n | n | n | n | n
SMILES | aSyn 5UTR inh | IEC-6 tox | Ba/F3 V617F tox | APP 5UTR inh | KLF5 inh | BaF3 parental
Cn1c(=N)n(CC(=O)c2ccc(F)cc2)c2ccccc21 | 75.7 | n | x | x | n | x
Nc1ccc(-c2cnc(-c3ccc(N)cc3)nc2)cc1 | n | n | n | n | n | n
COc1cccc2sc3ccc(C#CC4(O)CCCCC4)cc3c(=O)c12 | n | n | x | x | n | x
O=S(=O)(c1ccc(Cl)c(Cl)c1)c1snnc1-c1ccccc1 | 118 | n | 58 | 95 | n | 42
COc1ccc(OCCN2C(=O)NC3(CCc4ccccc4C3)C2=O)cc1 (stereo unspecified) | n | n | n | n | n | n
Cc1ccc(C)n1Cc1ccccc1Cl | n | n | n | n | n | n
O=C(c1ccccc1)c1nn(-c2ccc(Cl)cc2)c(=O)cc1C(F)(F)F | n | n | n | n | n | 30
O=C1c2ccccc2C(=O)C1c1ccc2ccccc2n1 | 94.4 | n | n | n | n | n
O=c1[nH]c(SCc2ccc(F)cc2Cl)nc2ccccc12 | n | n | n | n | n | n
COc1ccc(-c2nc(CN3CCN(c4cc(C)nc(C)c4)CC3)c(C)o2)c2ccccc12 | 68 | n | n | n | n | n
Cc1cc(=O)[nH]c(N/N=C/c2cc(C)n(CC(F)(F)F)c2C)n1 | n | n | 76 | x | n | 32
CC/C(=N\NC(=O)c1cc(C)nc2ccccc12)c1ccc(C)s1 | n | n | n | 76 | n | n
CCC1Oc2ccc(C)cc2N(CC(=O)NCc2ccco2)C1=O (stereo unspecified) | n | n | n | n | n | 90
CN1c2ccccc2C(C)(C)[C@]12C=Cc1cc(O)ccc1O2 | n | n | 73.8 | n | n | 61.3
COc1ccc(-c2cn3cc(C)ccc3n2)cc1F | 77 | n | n | n | n | n
CCCOc1ccc(CNC(=O)C2CCN(C(=O)N3CCOc4ccccc43)CC2)cc1 | n | n | x | x | n | x
Cc1noc(/C=C/N(C)C)c1S(=O)(=O)N1CCCC(C(=O)Nc2ccc(F)cc2F)C1 (stereo unspecified) | n | n | x | x | n | x
Cc1ccc(S(=O)(=O)Nc2cc3c(cc2C#N)OCO3)cc1C(N)=O | n | n | x | x | n | x
CC(C)(C)c1ccc(/C=N/Nc2cccc(C(=O)O)c2)cc1 | n | n | n | n | n | n
Brc1ccc2c(c1)OCCOCCOc1cc(Br)ccc1OCCOCCOCCO2 | 73 | n | n | n | n | n
C/C(N)=C(/C#N)C(=O)CSc1nc2scc(-c3ccc(F)cc3)c2c(=O)n1C | n | n | n | n | n | n
Cc1sc2ncnc(NCCc3ccc(S(N)(=O)=O)cc3)c2c1C | n | n | 51 | n | n | 58
Cc1ccc(NC(=O)c2cc(C)n(-c3ccccc3)c2C)cc1 | 105.6 | n | n | n | n | n
CCC(=NCCc1c(C)[nH]c2ccc(OC(F)(F)F)cc12)C1=C(O)CC(c2ccccc2)CC1=O (stereo unspecified) | 107.0 | n | n | 77.8 | n | n
c1ccc(-c2cn3nc(-c4ccccc4)sc3n2)cc1 | 101 | x | x | x | x | x
SMILES | aSyn 5UTR inh | IEC-6 tox | Ba/F3 V617F tox | APP 5UTR inh | KLF5 inh | BaF3 parental
Cc1cc(-n2c(C)cc(C(=O)CSc3ncnc4ccccc34)c2C)no1 | n | n | 44 | n | n | 51
O=S(=O)(c1cccs1)N1CCN(Cc2nc3ccccc3s2)CC1 | n | n | n | n | n | n
Cc1ccc(C(=O)Nc2cccc(C(F)(F)F)c2)cc1NC(=O)c1ccno1 | 94.9 | x | x | x | x | x
COc1cc(CCC(=O)Nc2ncc(C)s2)cc(OC)c1OC | n | n | x | x | n | x
N#C/C(=C/c1ccc(N2CCCCCC2)o1)c1ccc(Cl)cc1 | n | n | n | n | n | n
Cc1c(NC(=O)C(C)Sc2ccccc2)c(=O)n(-c2ccccc2)n1C (stereo unspecified) | n | n | n | 57.6 | n | n
CCOc1cc(OCC)nc(S(C)(=O)=O)n1 | n | n | n | n | n | n
Cc1scc(C(=O)N/N=C/c2ccc([N+](=O)[O-])o2)c1C | 85 | n | x | x | n | x
OC(COc1ccccc1)CN1CCCCCC1 (stereo unspecified) | n | n | n | n | n | 81
COc1ccc(-c2nc3ccccc3s2)cc1O | 85 | n | n | n | n | n
Cc1cc(C)c2ccc(N)nc2c1O | 64.7 | n | n | 65.7 | n | n
Cc1ccc(-c2csc3nc4c5ccccc5c(NCCCN(C)C)nn4c(=O)c23)cc1 | 115.6 | n | n | n | n | n
